High-throughput results as filed in PubChem.
NALP1 inh = blocks the NALP1 inflammasome reconstituted in yeast; S. cerevisiae NALP1/ASC/caspase-1 growth, X-gal OD620, 72 h; inhibition, % at 10 µM; actives 0.61% (n = 280,000); in the data active = inhibition mostly above about 24%, no sharp cut-off; inactive = mostly below about 32%
dFosB act = mouse delta FosB homodimer activation. P13346. purified delta FosB, TAMRA-CDK5 oligo fluorescence polarization; percent of positive-control signal above neutral wells. activation, % at 25 µM. actives 0.99% (n = 340,000). AID 493131;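 active = mean activation above about 17%, with every replicate also reaching it, limit read from the data, passing the limit was not always enough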
Target sequence (P13346 whole entry, looked up): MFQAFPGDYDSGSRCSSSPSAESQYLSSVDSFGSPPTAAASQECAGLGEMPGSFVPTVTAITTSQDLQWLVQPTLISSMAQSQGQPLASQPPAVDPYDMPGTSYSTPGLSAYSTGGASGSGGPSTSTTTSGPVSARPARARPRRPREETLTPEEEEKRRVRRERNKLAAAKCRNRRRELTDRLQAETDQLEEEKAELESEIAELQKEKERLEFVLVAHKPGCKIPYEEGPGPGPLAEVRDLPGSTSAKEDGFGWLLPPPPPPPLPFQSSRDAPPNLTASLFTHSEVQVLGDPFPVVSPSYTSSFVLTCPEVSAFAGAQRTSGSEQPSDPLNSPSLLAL
CR mimetic SO = lowers age-related superoxide in aged yeast cells; S. cerevisiae aged cells, superoxide DHE fluorescence; active compounds read low; superoxide response (% of plate mean), % at 10 µM; actives 0.18% (n = 330,000);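 active = superoxide response under a set limit, about three screen SD below normal, cut at about 65% in these data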;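 also: yeast aged for seven days with compound at 30 °C before DHE staining; 100% = average MFI of all compound-treated wells on the plate with controls excluded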
UBC13 polyUb = blocks human UBC13 polyubiquitin chain formation; P61088; TR-FRET; inhibition, % at 20 µM; actives 0.47% (n = 330,000); AID 485273; in the data active = inhibition above about 45%, passing the limit was not always enough
Target sequence (P61088 whole entry, looked up): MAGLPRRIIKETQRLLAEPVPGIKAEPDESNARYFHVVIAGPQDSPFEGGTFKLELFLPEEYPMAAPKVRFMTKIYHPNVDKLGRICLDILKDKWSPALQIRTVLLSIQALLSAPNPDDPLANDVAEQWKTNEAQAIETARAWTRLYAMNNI
NR3A LBD binder = NR3A (human) ligand-binding domain modulation. NR3A LBD differential scanning fluorimetry, Tm shift; 0% = protein alone, 100% = glycine-bound protein. Tm shift relative to glycine control, % at 25 µM. actives 2.5% (n = 340,000);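 active = melting temperature shift of at least 10% of the positive control shift, at one fixed dose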
* hit, by the source's call. In the library only some 4.3% were active in any assay of this set; here they are far more common.

For Cn1c(NCC(O)CO)nc2c1c(=O)n(Cc1ccc(Cl)c(Cl)c1)c(=O)n2C (stereo not given) the results were NALP1 inh 1, dFosB act 0, CR mimetic SO 102, UBC13 polyUb 1 and NR3A LBD binder 17*.
For O=c1c(-c2nnc(SCc3ccc(Cl)cc3)o2)cccn1Cc1ccccc1 the results were NALP1 inh 25*, dFosB act -6, CR mimetic SO 102, UBC13 polyUb 6 and NR3A LBD binder -11.
COC(=O)C1=C(C)N(Cc2ccccc2)C(=NCc2cc(OC)c(OC)c(OC)c2)N[C@H]1c1ccccc1 was read as NALP1 inh 13, dFosB act -2, CR mimetic SO 102, UBC13 polyUb 32 and NR3A LBD binder -2.
Screening CCOC(=O)CCC(=O)NNC(=O)COc1ccc(C(C)C)cc1Br returned NALP1 inh 2, dFosB act -1, CR mimetic SO 95, UBC13 polyUb -5 and NR3A LBD binder -1.
`CCCC(=O)Nc1ccccc1-c1nnc(SCC)[nH]c1=O` gave dFosB act -6, CR mimetic SO 97, UBC13 polyUb 8 and NR3A LBD binder -1.
Cc1ccc2nc(/C(C#N)=C\c3ccc(Oc4ccc(C(F)(F)F)cc4[N+](=O)[O-])cc3)[nH]c2c1 was read as NALP1 inh 23, dFosB act 14, CR mimetic SO 110, UBC13 polyUb -20 and NR3A LBD binder 10.
Cc1ccc2nc(-c3ccc(SCC(=O)N4CCc5ccccc54)nc3)[nH]c2c1 was read as NALP1 inh 29, dFosB act 8, CR mimetic SO 88, UBC13 polyUb -5 and NR3A LBD binder 23*.
Screening c1ccc(-c2cc(-c3ccncc3)nc3ccc4ccccc4c23)cc1 returned NALP1 inh 14, dFosB act -4, CR mimetic SO 124, UBC13 polyUb 9 and NR3A LBD binder 22*.
CCOC(=O)c1ccc(NC(=O)Nc2ccc(F)cc2)cc1 was read as NALP1 inh 9, dFosB act 8, CR mimetic SO 126, UBC13 polyUb 5 and NR3A LBD binder 35*.
For CCOc1ccccc1C(=O)Nc1ccsc1C(=O)OC the results were NALP1 inh 36, dFosB act -18, CR mimetic SO 92 and NR3A LBD binder 14*.
Screening Nc1c(S(=O)(=O)c2ccccc2)c2nc3ccccc3nc2n1/N=C/c1cccc(O)c1 returned NALP1 inh 10, dFosB act 15, CR mimetic SO 108, UBC13 polyUb 3 and NR3A LBD binder 25*.
CSc1nc(Cl)c(Br)c(Nc2c[nH]c(=O)[nH]c2=O)n1 was read as dFosB act -8 and NR3A LBD binder -43.
For Cc1nc2ccc(NC(=O)c3ccco3)cc2s1 the results were NALP1 inh -25, dFosB act -6, CR mimetic SO 104, UBC13 polyUb -13 and NR3A LBD binder 16*.
Screening Cc1ccc(/C=C/C(=O)N2CCN(c3cccc(C(F)(F)F)c3)CC2)cc1 returned NALP1 inh 12, dFosB act 0, CR mimetic SO 106, UBC13 polyUb 5 and NR3A LBD binder 21*.
`Fc1ccc2cc(-c3ccsc3)ncc2c1` gave dFosB act -6, CR mimetic SO 77, UBC13 polyUb -7 and NR3A LBD binder 35*.
`COc1ccc(N2CCN(C(=O)CCCCCn3c(=O)[nH]c4ccsc4c3=O)CC2)cc1` gave NALP1 inh -4, dFosB act -5, CR mimetic SO 101, UBC13 polyUb -8 and NR3A LBD binder -2.
For CCN(CC)Cc1c(C(=O)N/N=C/c2cccnc2)nnn1-c1nonc1N the results were NALP1 inh 4, dFosB act -3, CR mimetic SO 91, UBC13 polyUb -6 and NR3A LBD binder 0.
For COc1ccccc1N(CC(=O)Nc1ccccc1C(F)(F)F)S(=O)(=O)c1cccs1 the results were dFosB act -7, CR mimetic SO 93, UBC13 polyUb 8 and NR3A LBD binder 4.
For O=C(Nc1ccc(N2CCCC2)cc1)c1cccc(F)c1 the results were NALP1 inh 4, dFosB act 19*, CR mimetic SO 88, UBC13 polyUb 3 and NR3A LBD binder -3.
CC1CCN(S(=O)(=O)c2ccc(NC(=O)c3ccncc3)cc2)CC1 was read as NALP1 inh 9, dFosB act -4, CR mimetic SO 101, UBC13 polyUb -14 and NR3A LBD binder 12*.
For O=C(/C=C/Nc1ccc(F)cc1F)c1cccs1 the results were NALP1 inh 23, dFosB act 8, CR mimetic SO 93, UBC13 polyUb 5 and NR3A LBD binder 9.
For CCC(C)NC(=O)c1ccc(CN2CCc3ccccc3C2)cc1 (stereo not given) the results were NALP1 inh 8, dFosB act -5, CR mimetic SO 107, UBC13 polyUb 9 and NR3A LBD binder 0.
O=C(Nc1ccc(-c2cn3ccccc3n2)cc1)c1ccco1 was read as NALP1 inh 46, dFosB act -5, CR mimetic SO 106, UBC13 polyUb -1 and NR3A LBD binder 24*.
For CC(=O)N1C[C@H]2CON(C)[C@H]2C[C@H]1c1ccccc1Br the results were dFosB act 5 and NR3A LBD binder -1.
Screening COCCn1cc(C(=S)N2CCOCC2)c2ccccc21 returned NALP1 inh 33*, dFosB act 8, CR mimetic SO 102, UBC13 polyUb -13 and NR3A LBD binder 1.
Screening Cc1nc2ccc(NC(=O)c3cccs3)cc2s1 returned NALP1 inh -4, dFosB act -12, CR mimetic SO 126, UBC13 polyUb -4 and NR3A LBD binder -6.
`CCc1ccc(/C=C2\SC(=S)N(CCCC(=O)Nc3nccs3)C2=O)cc1` gave NALP1 inh 22, dFosB act 6, CR mimetic SO 116, UBC13 polyUb 8 and NR3A LBD binder -9.
For CCC(=Nc1ccccc1OC)C1=C(O)CC(c2ccccc2)CC1=O (stereo not given) the results were NALP1 inh -7, dFosB act -1, CR mimetic SO 67, UBC13 polyUb 2 and NR3A LBD binder -2.
Screening O=C(Nc1ccc(Cl)cc1)Nc1nnc(CSc2ccc(Cl)cc2)s1 returned NALP1 inh 6, dFosB act -7, CR mimetic SO 115, UBC13 polyUb -5 and NR3A LBD binder 27*.
`COc1ccc(/C=N/n2c(=O)[nH]c3c([nH]c4ccc(C)cc43)c2=O)cc1CN1CCOCC1` gave NALP1 inh 6, dFosB act 14 and NR3A LBD binder -1.
Cc1cc(C)c2sc(NC(=O)c3ccc([N+](=O)[O-])o3)nc2c1 was read as NALP1 inh -3, dFosB act 12, CR mimetic SO 80, UBC13 polyUb -42 and NR3A LBD binder 15*.
